{
  "source": "PubChem BioAssay AID1159580",
  "about": "(chemical genetic matrix, 2015)",
  "assay": "chemical genetic growth profiling, strain panel (AID 1159580);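 further: tested at 20 µM; growth read once vehicle control cultures reached saturation at 30 °C; 1 = growth at the plate median or of vehicle wells; lower values mean less growth of the strain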",
  "settings": "growth OD",
  "note": "The campaign covered roughly 5,500 compounds. About 2,000 (36%) were called active. Not shown: some 18% with an inconclusive outcome. Some of the results follow. Unmarked numbers belong to inactive results. No stated cut-off is given here; in the data, active means normalized growth mostly below about 0.91 (no sharp cut-off); inconclusive means no clear call, values can overlap the other calls; inactive means mostly above about 0.92.",
  "data": [
    {"smiles": "C#C[C@]1(O)CCC2C3CCC4=CC(=O)CC[C@@H]4C3CC[C@@]21CC", "note": "(stereo not given in full)", "values": [
      {"measurement": "normalized growth", "setting": "S. cerevisiae deletion strains, locus YJR066W, strain TOR1, active compounds read low", "value": 0.91},
      {"measurement": "normalized growth", "setting": "S. cerevisiae deletion strains, locus YKL009W, strain mrt4, active compounds read low", "value": 0.96},
      {"measurement": "normalized growth", "setting": "S. cerevisiae deletion strains, locus YKL068W, active compounds read low", "value": 0.999},
      {"measurement": "normalized growth", "setting": "S. cerevisiae deletion strains, locus YKL085W, strain MDH1 (second series), active compounds read low", "value": 0.988},
      {"measurement": "normalized growth", "setting": "S. cerevisiae deletion strains, locus YKL085W, strain MDH1, active compounds read low", "value": 0.988},
      {"measurement": "normalized growth", "setting": "S. cerevisiae deletion strains, locus YKL160W, strain elf1, active compounds read low", "value": 0.988},
      {"measurement": "normalized growth", "setting": "S. cerevisiae deletion strains, locus YKL190W, strain CNB1, active compounds read low", "value": 1.01},
      {"measurement": "normalized growth", "setting": "S. cerevisiae deletion strains, locus YKR001C, strain vps1, active compounds read low", "value": 1},
      {"measurement": "normalized growth", "setting": "S. cerevisiae deletion strains, locus YKR026C, strain gcn3, active compounds read low", "value": 1},
      {"measurement": "normalized growth", "setting": "S. cerevisiae deletion strains, locus YKR091W, strain srl3, active compounds read low", "value": 0.993},
      {"measurement": "normalized growth", "setting": "S. cerevisiae deletion strains, locus YLL001W, strain dnm1, active compounds read low", "value": 0.987},
      {"measurement": "normalized growth", "setting": "S. cerevisiae deletion strains, locus YLL026W, active compounds read low", "value": 1},
      {"measurement": "normalized growth", "setting": "S. cerevisiae deletion strains, locus YLL041C, strain sdh2, active compounds read low", "value": 0.99},
      {"measurement": "normalized growth", "setting": "S. cerevisiae deletion strains, locus YLR027C, strain aat2, active compounds read low", "value": 0.989},
      {"measurement": "normalized growth", "setting": "S. cerevisiae deletion strains, locus YLR039C, strain RIC1, active compounds read low", "value": 0.949},
      {"measurement": "normalized growth", "setting": "S. cerevisiae deletion strains, locus YLR058C, strain SHM2, active compounds read low", "value": 0.998},
      {"measurement": "normalized growth", "setting": "S. cerevisiae deletion strains, locus YLR102C, strain apc9, active compounds read low", "value": 0.992},
      {"measurement": "normalized growth", "setting": "S. cerevisiae deletion strains, locus YLR113W, strain HOG1, active compounds read low", "value": 0.946},
      {"measurement": "normalized growth", "setting": "S. cerevisiae deletion strains, locus YLR221C, strain rsa3, active compounds read low", "value": 0.997},
      {"measurement": "normalized growth", "setting": "S. cerevisiae deletion strains, locus YLR258W, strain gsy2, active compounds read low", "value": 1},
      {"measurement": "normalized growth", "setting": "S. cerevisiae deletion strains, locus YLR262C, strain YPT6 (second series), active compounds read low", "value": "0.829 (active)"},
      {"measurement": "normalized growth", "setting": "S. cerevisiae deletion strains, locus YLR262C, strain YPT6, active compounds read low", "value": 0.903},
      {"measurement": "normalized growth", "setting": "S. cerevisiae deletion strains, locus YLR268W, strain sec22, active compounds read low", "value": 0.958},
      {"measurement": "normalized growth", "setting": "S. cerevisiae deletion strains, locus YLR320W, strain mms22, active compounds read low", "value": 0.96},
      {"measurement": "normalized growth", "setting": "S. cerevisiae deletion strains, locus YLR330W, strain CHS5, active compounds read low", "value": 0.991},
      {"measurement": "normalized growth", "setting": "S. cerevisiae deletion strains, locus YLR342W, strain FKS1 (second series), active compounds read low", "value": 0.983},
      {"measurement": "normalized growth", "setting": "S. cerevisiae deletion strains, locus YLR342W, strain FKS1, active compounds read low", "value": 0.985},
      {"measurement": "normalized growth", "setting": "S. cerevisiae deletion strains, locus YLR357W, strain rsc2, active compounds read low", "value": 1.06},
      {"measurement": "normalized growth", "setting": "S. cerevisiae deletion strains, locus YLR370C, strain arc18, active compounds read low", "value": 0.984},
      {"measurement": "normalized growth", "setting": "S. cerevisiae deletion strains, locus YLR371W, strain rom2, active compounds read low", "value": 0.992},
      {"measurement": "normalized growth", "setting": "S. cerevisiae deletion strains, locus YLR384C, strain iki3, active compounds read low", "value": 0.992},
      {"measurement": "normalized growth", "setting": "S. cerevisiae deletion strains, locus YLR418C, strain cdc73, active compounds read low", "value": 1.03},
      {"measurement": "normalized growth", "setting": "S. cerevisiae deletion strains, locus YML016C, strain PPZ1, active compounds read low", "value": 0.989},
      {"measurement": "normalized growth", "setting": "S. cerevisiae deletion strains, locus YML032C, strain rad52, active compounds read low", "value": 0.977},
      {"measurement": "normalized growth", "setting": "S. cerevisiae deletion strains, locus YML120C, strain ndi1, active compounds read low", "value": 1.01},
      {"measurement": "normalized growth", "setting": "S. cerevisiae deletion strains, locus YML124C, strain tub3, active compounds read low", "value": 0.988},
      {"measurement": "normalized growth", "setting": "S. cerevisiae deletion strains, locus YMR058W, strain fet3, active compounds read low", "value": 0.987},
      {"measurement": "normalized growth", "setting": "S. cerevisiae deletion strains, locus YMR078C, strain ctf18, active compounds read low", "value": 0.989},
      {"measurement": "normalized growth", "setting": "S. cerevisiae deletion strains, locus YMR125W, strain sto1, active compounds read low", "value": 1},
      {"measurement": "normalized growth", "setting": "S. cerevisiae deletion strains, locus YMR129W, active compounds read low", "value": 0.983},
      {"measurement": "normalized growth", "setting": "S. cerevisiae deletion strains, locus YMR205C, strain PFK2, active compounds read low", "value": 0.989},
      {"measurement": "normalized growth", "setting": "S. cerevisiae deletion strains, locus YMR223W, strain ubp8, active compounds read low", "value": 0.987},
      {"measurement": "normalized growth", "setting": "S. cerevisiae deletion strains, locus YMR231W, strain pep5, active compounds read low", "value": 0.999},
      {"measurement": "normalized growth", "setting": "S. cerevisiae deletion strains, locus YMR307W, strain GAS1, active compounds read low", "value": 1.12},
      {"measurement": "normalized growth", "setting": "S. cerevisiae deletion strains, locus YNL067W, strain RPL9B, active compounds read low", "value": 1.01},
      {"measurement": "normalized growth", "setting": "S. cerevisiae deletion strains, locus YNL071W, strain lat1, active compounds read low", "value": 0.992},
      {"measurement": "normalized growth", "setting": "S. cerevisiae deletion strains, locus YNL128W, strain TEP1, active compounds read low", "value": 0.988},
      {"measurement": "normalized growth", "setting": "S. cerevisiae deletion strains, locus YNL153C, strain GIM3, active compounds read low", "value": 1.01},
      {"measurement": "normalized growth", "setting": "S. cerevisiae deletion strains, locus YNL183C, strain NPR1, active compounds read low", "value": 0.922},
      {"measurement": "normalized growth", "setting": "S. cerevisiae deletion strains, locus YNL209W, strain ssb2, active compounds read low", "value": 0.993},
      {"measurement": "normalized growth", "setting": "S. cerevisiae deletion strains, locus YNL233W, strain BNI4, active compounds read low", "value": 0.992},
      {"measurement": "normalized growth", "setting": "S. cerevisiae deletion strains, locus YNL248C, strain rpa49, active compounds read low", "value": 1},
      {"measurement": "normalized growth", "setting": "S. cerevisiae deletion strains, locus YNL250W, strain rad50, active compounds read low", "value": 0.988},
      {"measurement": "normalized growth", "setting": "S. cerevisiae deletion strains, locus YNL271C, strain bni1, active compounds read low", "value": 0.982},
      {"measurement": "normalized growth", "setting": "S. cerevisiae deletion strains, locus YNL298W, strain CLA4, active compounds read low", "value": 0.961},
      {"measurement": "normalized growth", "setting": "S. cerevisiae deletion strains, locus YNL307C, strain MCK1, active compounds read low", "value": 0.98},
      {"measurement": "normalized growth", "setting": "S. cerevisiae deletion strains, locus YNL322C, strain KRE1 (second series), active compounds read low", "value": 1},
      {"measurement": "normalized growth", "setting": "S. cerevisiae deletion strains, locus YNR049C, strain mso1, active compounds read low", "value": 1},
      {"measurement": "normalized growth", "setting": "S. cerevisiae deletion strains, locus YNR052C, strain pop2, active compounds read low", "value": 0.964},
      {"measurement": "normalized growth", "setting": "S. cerevisiae deletion strains, locus YOL006C, strain TOP1, active compounds read low", "value": 1.03},
      {"measurement": "normalized growth", "setting": "S. cerevisiae deletion strains, locus YOL012C, strain htz1", "value": 1.51},
      {"measurement": "normalized growth", "setting": "S. cerevisiae deletion strains, locus YOL147C, strain pex11, active compounds read low", "value": 0.994},
      {"measurement": "normalized growth", "setting": "S. cerevisiae deletion strains, locus YOR001W, strain rrp6, active compounds read low", "value": 0.967},
      {"measurement": "normalized growth", "setting": "S. cerevisiae deletion strains, locus YOR061W, strain CKA2, active compounds read low", "value": 0.983},
      {"measurement": "normalized growth", "setting": "S. cerevisiae deletion strains, locus YOR069W, strain VPS5, active compounds read low", "value": 0.991},
      {"measurement": "normalized growth", "setting": "S. cerevisiae deletion strains, locus YOR070C, strain gyp1, active compounds read low", "value": 0.995},
      {"measurement": "normalized growth", "setting": "S. cerevisiae deletion strains, locus YOR080W, strain dia2, active compounds read low", "value": 0.996},
      {"measurement": "normalized growth", "setting": "S. cerevisiae deletion strains, locus YOR083W, strain WHI5, active compounds read low", "value": 0.997},
      {"measurement": "normalized growth", "setting": "S. cerevisiae deletion strains, locus YOR106W, strain vam3, active compounds read low", "value": 0.997},
      {"measurement": "normalized growth", "setting": "S. cerevisiae deletion strains, locus YOR136W, strain idh2, active compounds read low", "value": 0.991},
      {"measurement": "normalized growth", "setting": "S. cerevisiae deletion strains, locus YOR144C, strain elg1, active compounds read low", "value": 0.994},
      {"measurement": "normalized growth", "setting": "S. cerevisiae deletion strains, locus YOR184W, strain ser1, active compounds read low", "value": 0.912},
      {"measurement": "normalized growth", "setting": "S. cerevisiae deletion strains, locus YOR231W, strain MKK1, active compounds read low", "value": 0.983},
      {"measurement": "normalized growth", "setting": "S. cerevisiae deletion strains, locus YOR265W, strain rbl2, active compounds read low", "value": 1},
      {"measurement": "normalized growth", "setting": "S. cerevisiae deletion strains, locus YOR270C, strain vph1, active compounds read low", "value": 0.957},
      {"measurement": "normalized growth", "setting": "S. cerevisiae deletion strains, locus YOR290C, strain snf2, active compounds read low", "value": 0.98},
      {"measurement": "normalized growth", "setting": "S. cerevisiae deletion strains, locus YOR316C, strain cot1, active compounds read low", "value": 0.989},
      {"measurement": "normalized growth", "setting": "S. cerevisiae deletion strains, locus YPL051W, strain arl3, active compounds read low", "value": 0.979},
      {"measurement": "normalized growth", "setting": "S. cerevisiae deletion strains, locus YPL055C, strain LGE1, active compounds read low", "value": 1.04},
      {"measurement": "normalized growth", "setting": "S. cerevisiae deletion strains, locus YPL078C, strain atp4, active compounds read low", "value": 0.996},
      {"measurement": "normalized growth", "setting": "S. cerevisiae deletion strains, locus YPL106C, strain sse1, active compounds read low", "value": 1.06},
      {"measurement": "normalized growth", "setting": "S. cerevisiae deletion strains, locus YPL240C, strain hsp82, active compounds read low", "value": 1},
      {"measurement": "normalized growth", "setting": "S. cerevisiae deletion strains, locus YPL241C, strain CIN2, active compounds read low", "value": 1},
      {"measurement": "normalized growth", "setting": "S. cerevisiae deletion strains, locus YPL256C, strain CLN2, active compounds read low", "value": 0.963},
      {"measurement": "normalized growth", "setting": "S. cerevisiae deletion strains, locus YPR119W, strain clb2, active compounds read low", "value": 1},
      {"measurement": "normalized growth", "setting": "S. cerevisiae deletion strains, locus YPR141C, strain kar3, active compounds read low", "value": 0.983},
      {"measurement": "normalized growth", "setting": "S. cerevisiae deletion strains, locus YPR163C, strain tif3, active compounds read low", "value": 0.99},
      {"measurement": "normalized growth", "setting": "S. cerevisiae deletion strains, locus YPR167C, strain met16, active compounds read low", "value": 0.988},
      {"measurement": "normalized growth", "setting": "S. cerevisiae deletion strains, strain wtn01, active compounds read low", "value": 0.973},
      {"measurement": "normalized growth", "setting": "S. cerevisiae strains, strain wild type, active compounds read low", "value": 1.02}
    ]}
  ]
}
